The record followed here is PubChem BioAssay (EPA / NIEHS).

Results filed as inconclusive are left out. The source made the active and inactive calls. How the source made its calls, unless noted: active means hit-call score of the fitted dose curve at least 0.9, where 1 is the maximum; inactive means score below 0.9.

Assay [1] addresses Retinoic acid receptor RXR-alpha (Homo sapiens) (UniProt P19793). Put plainly: ATG_RXRa_TRANS: Attagene TRANS-FACTORIAL HepG2 Assay for human Retinoid X Receptor alpha (RXRa) (AID 2283012; active means hit-call score of the fitted dose curve at least 0.9, where 1 is the maximum). The gist of the method: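 Transient transfection of human HepG2 with multiple GAL4-UAS reporter constructs; 24 h compound exposure; total RNA isolated, reverse-transcribed, PCR-amplified, 6-FAM labelled, HpaI-cut, resolved by capillary electrophoresis. Positive-direction fit versus DMSO.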

In assay [2] the target is human Thyroid Receptor alpha (THRa1), THRA (gene 7067) (UniProt P10827). In words: ATG_THRa1_TRANS: Attagene TRANS-FACTORIAL HepG2 Assay for human Thyroid Receptor alpha (THRa1) (AID 2283014; active means hit-call score of the fitted dose curve at least 0.9, where 1 is the maximum). The gist of the method:
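First, HepG2 cells receive multiple GAL4-UAS reporter units and the chimeric receptor. They are then dosed for 24 h, after which RNA is reverse-transcribed, amplified, labelled, HpaI-cut and sized by capillary electrophoresis; gain relative to DMSO is scored.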

Read-out in assay [3]: E-selectin (Homo sapiens) (UniProt P16581)
In words: BSK_3C_Eselectin: BioMAP Diversity Plus: 3C Assay for Eselectin Biomarker Activity (AID 2283015).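 On outcome: cell surface E-selectin protein quantified by ELISA 24 h after dosing.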 As to conditions: primary human endothelial cells (HUVEC); actives raise or lower the signal. The method in brief:
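Human vascular endothelium from umbilical vein is exposed to test chemicals for 24 h. E-selectin levels are read by ELISA and compared with DMSO controls.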

Read-out in assay [4]: Interleukin-1 alpha (IL1a), IL1A (gene 3552)
In words: BSK_BE3C_IL1a: BioMAP Diversity Plus: BE3C Assay for Interleukin-1 alpha (IL1a) Biomarker Activity (AID 2283016). As to conditions: primary human bronchial epithelial cells; actives raise or lower the signal. The gist of the method:
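BE3C primary human bronchial epithelium; cpd 24 h; IL-1a by ELISA; bidirectional fit vs DMSO; parallel SRB (0.1% SRB, 10% TCA fix, 560 nm) for cytotoxicity.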

Read-out in assay [5]: Monocyte Chemoattractant Protein-1 (MCP1), CCL2 (gene 6347)
Put plainly: BSK_3C_MCP1: BioMAP Diversity Plus: 3C Assay for Monocyte Chemoattractant Protein-1 (MCP1) Biomarker Activity (AID 2283017). Particulars: primary human endothelial cells (HUVEC); actives raise or lower the signal. The gist of the method:
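Endothelial cells from human umbilical vein are dosed with chemical, cultured 24 h, then assayed for MCP-1 by ELISA; both increases and decreases are modelled against DMSO controls.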

Read-out in assay [6]: Monocyte Chemoattractant Protein-1 (MCP1), CCL2 (gene 6347)
In words: BSK_4H_MCP1: BioMAP Diversity Plus: 4H Assay for Monocyte Chemoattractant Protein-1 (MCP1) Biomarker Activity (AID 2283018). Particulars: primary human endothelial cells (HUVEC); actives raise or lower the signal. The gist of the method:
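ELISA read-out of MCP-1 from human vascular endothelial primary cells taken at 24 hours after compound exposure. Activity was fitted in both directions relative to DMSO, which served as negative control.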

Read-out in assay [7]: Human Leukocyte Antigen - DR isotype (HLADR), HLA-DRA (gene 3122)
In words: BSK_3C_HLADR: BioMAP Diversity Plus: 3C Assay for Human Leukocyte Antigen - DR isotype (HLADR) Biomarker Activity (AID 2283019).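 On outcome: ELISA of cell-surface HLA-DR on HUVEC 24 h after dosing.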 As to conditions: primary human endothelial cells (HUVEC); actives raise or lower the signal. The gist of the method: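 Endothelial cells from human umbilical vein are treated with test chemical; after 24 h, HLA-DR levels are measured by ELISA. Data are fitted in both directions using DMSO as the baseline.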

Read-out in assay [8]: Interleukin-8 (IL8), CXCL8 (gene 3576)
Put plainly: BSK_3C_IL8: BioMAP Diversity Plus: 3C Assay for Interleukin-8 (IL8) Biomarker Activity (AID 2283020). As to conditions: primary human endothelial cells (HUVEC); actives raise or lower the signal. The method in brief: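 ELISA read-out of IL-8 from human umbilical vein endothelium, measured 24 h after chemical dosing. Activity is expressed relative to DMSO negative control, with both increases and decreases fitted.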

Read-out in assay [9]: Monokine induced gamma interferon (MIG), CXCL9 (gene 4283)
Put plainly: BSK_3C_MIG: BioMAP Diversity Plus: 3C Assay for Monokine induced gamma interferon (MIG) Biomarker Activity (AID 2283021).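 On AC50: MIG protein level measured by immunoassay in the treated endothelial cultures.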 As to conditions: primary human endothelial cells (HUVEC); actives raise or lower the signal. The method in brief: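 Read-out is ELISA detection of MIG on human umbilical vein endothelial cells, taken 24 h after dosing. Gain or loss of signal was scored relative to DMSO controls using bidirectional curve fitting.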

Assay [10] deals with human Vitamin D Receptor (VDR), VDR (gene 7421) (UniProt P11473). Put plainly: ATG_VDR_TRANS: Attagene TRANS-FACTORIAL HepG2 Assay for human Vitamin D Receptor (VDR) (AID 2283022; active means hit-call score of the fitted dose curve at least 0.9, where 1 is the maximum). The gist of the method:
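Fluorescence of labelled reporter cDNA fragments, resolved by capillary electrophoresis, gives mRNA induction after 24 h treatment of HepG2 cells carrying transfected Gal4-fusion reporter units. Activity is fitted in the positive direction with DMSO as baseline.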

Assay [11] in a line: BSK_3C_SRB: Viability Assessment in the BioMAP Diversity Plus: 3C Assay (AID 2283023).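 Further: fitted both ways against DMSO so a hit may be signal rise or drop.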 As to conditions: primary human endothelial cells (HUVEC). The gist of the method:
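Cells were dosed with chemical, cultured 24 h, fixed with 10% TCA, stained with 0.1% SRB and read at 560 nm. Human umbilical vein endothelium was used; DMSO served as negative control and baseline.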

Read-out in assay [12]: Matrix Metallopeptidase 1 (MMP1), MMP1 (gene 4312)
In words: BSK_BE3C_MMP1: BioMAP Diversity Plus: BE3C Assay for Matrix Metallopeptidase 1 (MMP1) Biomarker Activity (AID 2283024). Particulars: primary human bronchial epithelial cells; actives raise or lower the signal. The gist of the method:
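Human bronchial epithelial cells (BE3C system) exposed to compound for 24 h; MMP1 then quantified by ELISA. Activity was fitted in both directions relative to DMSO.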

Read-out in assay [13]: Pselectin, SELP (gene 6403)
In words: BSK_4H_Pselectin: BioMAP Diversity Plus: 4H Assay for Pselectin Biomarker Activity (AID 2283026). As to conditions: primary human endothelial cells (HUVEC); actives raise or lower the signal. The gist of the method: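 ELISA read-out of P-selectin on human umbilical vein endothelium after 24 h of dosing. Values derive from bidirectional fitting relative to DMSO. Parallel SRB protein staining flagged overt cytotoxicity.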

Assay [14] can be described thus: BSK_4H_SRB: Viability Assessment in the BioMAP Diversity Plus: 4H Assay (AID 2283027).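 Further: cells exposed to compound for 24 h before staining.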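 On AC50: curves fitted both ways versus DMSO so AC50 may be loss or gain.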 As to conditions: primary human endothelial cells (HUVEC). The method in brief: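 Human umbilical vein endothelial cells were dosed with chemical and, after 24 h, fixed with 10% TCA, stained with 0.1% sulforhodamine B, and read at 560 nm to give total protein as a cytotoxicity measure. Bidirectional fitting relative to DMSO control.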

Assay [15] in a line: BSK_BE3C_SRB: Viability Assessment in the BioMAP Diversity Plus: BE3C Assay (AID 2283028).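 On AC50: fitted both ways so AC50 may mark signal gain or loss versus DMSO.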 Particulars: primary human bronchial epithelial cells. The method in brief: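 Overt cytotoxicity was assessed as total protein in confluent human primary bronchial epithelial cultures 24 h after chemical addition, using 0.1% sulforhodamine B staining read at 560 nm.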
Read-out in assay [16]: Thrombomodulin, THBD (gene 7056)
Put plainly: BSK_3C_Thrombomodulin: BioMAP Diversity Plus: 3C Assay for Thrombomodulin Biomarker Activity (AID 2283029). Particulars: primary human endothelial cells (HUVEC); actives raise or lower the signal. The gist of the method:
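Read-out is ELISA of thrombomodulin on human umbilical vein endothelium 24 h after chemical dosing. Gain or loss of signal is scored relative to DMSO. Overt cytotoxicity is checked in parallel cultures by sulforhodamine B staining.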

Read-out in assay [17]: Urokinase-type plasminogen activator receptor (uPAR), PLAUR (gene 5329)
In words: BSK_4H_uPAR: BioMAP Diversity Plus: 4H Assay for Urokinase-type plasminogen activator receptor (uPAR) Biomarker Activity (AID 2283030). As to conditions: primary human endothelial cells (HUVEC); actives raise or lower the signal. The gist of the method:
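Chemicals are dosed onto human vascular endothelial primary cells (umbilical vein). After 24 h, uPAR is read by ELISA. Gain or loss of signal is fitted relative to DMSO.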

Read-out in assay [18]: Vascular endothelial growth factor receptor 2 (Homo sapiens) (UniProt P35968)
Put plainly: BSK_4H_VEGFRII: BioMAP Diversity Plus: 4H Assay for Vascular endothelial growth factor receptor 2 (VEGFR2) Biomarker Activity (AID 2283031).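 On AC50: cell-surface VEGFR2 protein level quantified by ELISA.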 Particulars: primary human endothelial cells (HUVEC); actives raise or lower the signal. The method in brief: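 VEGFRII levels on human vascular endothelial primary cells were determined by ELISA at 24 hours post-dosing, with gain- or loss-of-signal fitted against DMSO controls.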

The nature of assay [19]: BSK_3C_Vis: BioMAP Diversity Plus: 3C Assay for Morphology Visualization (AID 2283025).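 Further: fitted both ways so gain or loss versus DMSO counts.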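 On AC50: light microscopy image of cell morphology used as background control.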 As to conditions: primary human endothelial cells (HUVEC). The gist of the method: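 Chemicals were added to primary human umbilical vein endothelium, cells were incubated 24 h, and morphology was then visualized by light microscopy. Gain or loss of signal was fitted bidirectionally relative to DMSO.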

E-selectin (Homo sapiens), sequence (P16581 whole entry, looked up): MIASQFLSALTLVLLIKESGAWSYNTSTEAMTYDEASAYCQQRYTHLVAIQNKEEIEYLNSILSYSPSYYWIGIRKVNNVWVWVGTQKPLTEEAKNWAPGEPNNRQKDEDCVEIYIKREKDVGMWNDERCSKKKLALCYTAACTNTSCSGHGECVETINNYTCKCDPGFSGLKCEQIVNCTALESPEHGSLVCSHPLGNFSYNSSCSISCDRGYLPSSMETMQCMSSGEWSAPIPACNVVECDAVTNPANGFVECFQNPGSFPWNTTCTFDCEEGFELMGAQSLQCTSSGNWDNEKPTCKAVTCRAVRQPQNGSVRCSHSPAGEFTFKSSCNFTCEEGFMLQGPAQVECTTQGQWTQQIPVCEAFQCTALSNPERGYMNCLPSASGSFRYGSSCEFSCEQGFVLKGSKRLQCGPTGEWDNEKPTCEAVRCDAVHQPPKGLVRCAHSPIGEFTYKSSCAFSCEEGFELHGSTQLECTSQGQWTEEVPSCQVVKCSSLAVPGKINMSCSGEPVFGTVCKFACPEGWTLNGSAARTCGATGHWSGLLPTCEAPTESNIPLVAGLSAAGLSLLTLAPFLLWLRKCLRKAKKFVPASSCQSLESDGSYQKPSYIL
Retinoic acid receptor RXR-alpha (Homo sapiens), sequence (P19793 whole entry, looked up, the tested form may be a part): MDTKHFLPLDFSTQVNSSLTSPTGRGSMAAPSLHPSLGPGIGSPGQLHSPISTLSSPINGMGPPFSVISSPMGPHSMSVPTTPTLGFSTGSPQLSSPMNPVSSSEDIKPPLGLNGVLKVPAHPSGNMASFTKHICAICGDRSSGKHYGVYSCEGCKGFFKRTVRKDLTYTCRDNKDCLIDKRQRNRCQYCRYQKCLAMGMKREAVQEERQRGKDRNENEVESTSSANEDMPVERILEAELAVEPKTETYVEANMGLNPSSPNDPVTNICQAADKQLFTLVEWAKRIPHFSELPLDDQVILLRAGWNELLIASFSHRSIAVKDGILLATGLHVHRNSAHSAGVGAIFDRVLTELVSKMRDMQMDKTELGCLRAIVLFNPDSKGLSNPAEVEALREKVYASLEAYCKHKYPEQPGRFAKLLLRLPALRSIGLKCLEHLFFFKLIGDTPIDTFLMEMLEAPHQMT
human Vitamin D Receptor (VDR), VDR (gene 7421), sequence (P11473 whole entry, looked up, the tested form may be a part): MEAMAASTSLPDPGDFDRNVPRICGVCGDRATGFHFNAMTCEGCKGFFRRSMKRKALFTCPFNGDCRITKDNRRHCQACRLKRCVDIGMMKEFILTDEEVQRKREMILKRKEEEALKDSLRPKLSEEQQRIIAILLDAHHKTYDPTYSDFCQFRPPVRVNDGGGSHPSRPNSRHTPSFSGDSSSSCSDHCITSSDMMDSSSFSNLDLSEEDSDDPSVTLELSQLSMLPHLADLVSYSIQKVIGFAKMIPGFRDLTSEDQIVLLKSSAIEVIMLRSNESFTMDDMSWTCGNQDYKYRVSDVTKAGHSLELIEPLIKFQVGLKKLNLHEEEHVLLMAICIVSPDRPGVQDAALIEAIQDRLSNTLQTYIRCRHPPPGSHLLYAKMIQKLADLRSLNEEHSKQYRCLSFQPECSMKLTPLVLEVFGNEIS
human Thyroid Receptor alpha (THRa1), THRA (gene 7067), sequence (P10827 whole entry, looked up, the tested form may be a part): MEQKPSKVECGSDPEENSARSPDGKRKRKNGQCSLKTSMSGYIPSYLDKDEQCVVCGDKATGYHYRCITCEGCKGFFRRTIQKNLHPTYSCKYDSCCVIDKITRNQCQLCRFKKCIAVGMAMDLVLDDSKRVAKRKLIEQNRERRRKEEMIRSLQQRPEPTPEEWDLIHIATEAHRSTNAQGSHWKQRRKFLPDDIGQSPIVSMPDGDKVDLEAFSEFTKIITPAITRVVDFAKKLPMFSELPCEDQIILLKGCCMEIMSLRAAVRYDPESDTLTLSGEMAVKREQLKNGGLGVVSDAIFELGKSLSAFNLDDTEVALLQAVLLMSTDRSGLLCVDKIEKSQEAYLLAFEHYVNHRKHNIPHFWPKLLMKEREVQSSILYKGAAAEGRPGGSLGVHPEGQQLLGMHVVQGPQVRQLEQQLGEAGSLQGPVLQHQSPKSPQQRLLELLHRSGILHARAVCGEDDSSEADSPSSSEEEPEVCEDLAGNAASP

On to `COc1cccc(-c2ccc(/C=C\CN3CCCCCC3)cc2Cl)c1`, for which the call in [1], in assay [2], in assay [10], in [15] and in assay [16] was inactive. For the same compound, the AC50 in assay [3] was 28.6 µM (active); in assay [4] it was 29 µM (active); in assay [5], 30.9 µM (active); in assay [6], 25 µM (active); in assay [7], 27.8 µM (active); in assay [8], 31.9 µM (active). Also, the AC50 was 34.3 µM (active) in assay [9]; 25.8 µM (active) in [11]; 4.82 µM (active) in [12]; 26.5 µM (active) in [13]; 27.9 µM (active) in [14]; 26.9 µM (active) in [17]. Further, the half-maximal activity concentration (AC50) in assay [18] was 32.6 µM (active).
On to `On1ccccc1=S`, for which the call in assay [1], in [2] and in [10] was inactive. The half-maximal activity concentration (AC50) in [3] is 18.3 µM (active); in assay [4], 4.99 µM (active); in assay [7] it was 12.9 µM (active); in assay [9] it was 32 µM (active); in [11], 29.7 µM (active); in [12] it was 10.9 µM (active). For the same compound, the AC50 in assay [13] is 11.8 µM (active); in assay [15] it was 9.28 µM (active); in assay [16], 5.96 µM (active); in assay [17], 19.8 µM (active).
With `CCC(C)(C)C(=O)O[C@H]1C[C@@H](C)C=C2C=C[C@H](C)[C@H](CC[C@@H]3C[C@@H](O)CC(=O)O3)[C@H]21`, the outcome in [1], in assay [9] and in assay [13] was inactive. For the same compound, the AC50 in assay [3] was 30.2 µM (active); in [4] it was 33.1 µM (active); in assay [7], 25.8 µM (active); in assay [8], 26.5 µM (active); in assay [11], 3.97 µM (active); in [12], 31.9 µM (active). Further, the AC50 in [19] is 20 µM (active); in [15], 36.1 µM (active); in assay [16], 0.526 µM (active); in assay [17], 20 µM (active).
For the compound `COC(=O)CC(=O)OC`, the call in [1], in [3], in assay [4], in [6], in assay [7] and in assay [8] was inactive. In addition, the outcome in assay [9], in [10], in assay [11], in assay [12], in [19] and in assay [13] was inactive. The result in [15], in assay [16], in [17] and in assay [18] was inactive.
Consider `Nc1ccc(Nc2ccccc2)cc1`, for which the compound was called inactive in assay [1], in assay [4], in [5], in [8], in assay [9] and in assay [11]. The outcome in assay [19], in assay [14], in assay [15] and in assay [16] was inactive. Also, the AC50 was 5.7 µM (active) in assay [3], 2.83 µM (active) in assay [7], 8.67 µM (active) in assay [12] and 3.97 µM (active) in assay [13].
Turning to `CCOC(=O)c1ccc(C2CCC(NC[C@H](O)COc3ccc(O)c(NS(C)(=O)=O)c3)CC2)cc1` (stereo not given in full), the AC50 in [1] is 54.3 µM (active); in [5], 27.9 µM (active); in assay [7], 31.1 µM (active); in assay [11], 25.1 µM (active); in assay [19], 37.1 µM (active); in assay [13], 27 µM (active). Moreover, the concentration at half-maximal activity (AC50) in assay [14] is 27.5 µM (active). The outcome in assay [3], in assay [4], in [9], in [12], in assay [15] and in [16] was inactive. In addition, the outcome in assay [17] was inactive.
For `O=C(O)c1cccc(N(Cc2cccnc2)c2ccc(OC(F)F)c(OC(F)F)c2)c1`, the result in [1], in [3], in assay [4], in [6], in [8] and in assay [9] was inactive. For the same compound, the compound was called inactive in assay [10], in assay [11], in [12], in [19], in [15] and in assay [16]. For the same compound, the result in assay [17] and in assay [18] was inactive. In addition, the concentration at half-maximal activity (AC50) in assay [7] is 9.02 µM (active); in [13], 2.44 µM (active).
`O=c1[nH]c2ccc(S(=O)CCN3CCC(Cc4ccc(F)cc4)CC3)cc2o1` (stereo not given): the compound was called inactive in assay [1], in [3], in [4], in assay [5], in [7] and in assay [9]. Besides, the call in [10], in assay [11], in assay [12], in [19], in [13] and in assay [15] was inactive. The outcome in assay [16] was inactive. The concentration at half-maximal activity (AC50) is 4.88 µM (active) in assay [6], 3.97 µM (active) in assay [14] and 12.8 µM (active) in assay [17].

What is called AC50 is the concentration giving half of the maximal activity seen.
